Experimental data reported in PubChem BioAssay (EPA / NIEHS).
Active and inactive are the calls of the source. Rule for the calls: active = hit-call score of the fitted dose curve at least 0.9, where 1 is the maximum; inactive = score below 0.9.

What was measured:
Conditions in all cases: mRNA level, 48 h; actives raise or lower the signal
BCL2L11 (gene 10018) = assay: LTEA_HepaRG_BCL2L11: Life Technologies and Expression Analysis (LTEA) Assay for Bcl-2 (BCL2L11) gene using HepaRG (AID 2283473)
How it was run: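 Read-out is BCL2L11 transcript level by qRT-PCR, normalized to three housekeeping genes and fitted bidirectionally against 0.5% DMSO vehicle. HepaRG cells received chemicals for 48 h in serum-free induction medium, 100 uM down in half-log dilutions.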

[1] = read-out: Apolipoprotein A-V (APOA5) gene, APOA5 (gene 116519); assay: LTEA_HepaRG_APOA5: Life Technologies and Expression Analysis (LTEA) Assay for Apolipoprotein A-V (APOA5) gene using HepaRG (AID 2283474)
How it was run: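 Readout is APOA5 transcript level by qRT-PCR on Fluidigm dynamic arrays, normalized to three housekeeping genes. HepaRG cultures received chemicals for 48 h at up to 100 uM (half-log steps, 0.5% DMSO), with gain or loss scored relative to DMSO.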

[2] = read-out: Apoptosis regulator Bcl-2 (Homo sapiens) (UniProt P10415); assay: LTEA_HepaRG_BCL2: Life Technologies and Expression Analysis (LTEA) Assay for Bcl-2 gene using HepaRG (AID 2283475)
How it was run: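 Differentiated human HepaRG cells in serum-free induction medium exposed 48 h, in duplicate, to 8-point half-log series from 100 uM in 0.5% DMSO. BCL2 mRNA by qRT-PCR (TaqMan/Fluidigm), normalized to ACTB, GAPDH, POLR2A; bidirectional fit against DMSO.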

[3] = read-out: Bcl-2 (BID) gene, BID (gene 637); assay: LTEA_HepaRG_BID: Life Technologies and Expression Analysis (LTEA) Assay for Bcl-2 (BID) gene using HepaRG (AID 2283476)
How it was run: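 Gene expression by qRT-PCR in HepaRG cells after 48 h exposure, duplicate wells, eight half-log concentrations topping at 100 uM in 0.5% DMSO. Normalized to ACTB, GAPDH, POLR2A; bidirectional fitting relative to DMSO.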

Caspase-3 (Homo sapiens) = Caspase-3 (Homo sapiens) (UniProt P42574); assay: LTEA_HepaRG_CASP3: Life Technologies and Expression Analysis (LTEA) Assay for cysteine-aspartic acid protease (CASP3) using HepaRG (AID 2283477)
How it was run: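 Read-out is CASP3 mRNA level by TaqMan qRT-PCR in human HepaRG cells after 48 h chemical exposure. Eight half-log concentrations topping at 100 uM were tested in 0.5% DMSO; gain or loss was fitted relative to DMSO.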

[4] = read-out: Cytochrome P450 (CYP24A1), CYP24A1 (gene 1591); assay: LTEA_HepaRG_CYP24A1: Life Technologies and Expression Analysis (LTEA) Assay for Cytochrome P450 (CYP24A1) using HepaRG (AID 2283478)
How it was run: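 HepaRG, 48 h chemical exposure, 8-pt half-log CRC from 100 uM, 0.5% DMSO vehicle, duplicates. Endpoint: CYP24A1 mRNA by Fluidigm TaqMan qRT-PCR, normalized ACTB/GAPDH/POLR2A; gain/loss fit vs DMSO.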

[5] = read-out: cysteine-aspartic acid protease (CASP8), CASP8 (gene 841); assay: LTEA_HepaRG_CASP8: Life Technologies and Expression Analysis (LTEA) Assay for cysteine-aspartic acid protease (CASP8) using HepaRG (AID 2283480)
How it was run: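 HepaRG, 48 h exposure, duplicate wells; 8 conc, half-log from 100 uM, 0.5% DMSO. Serum-free induction medium. CASP8 mRNA by TaqMan qRT-PCR, norm. ACTB/GAPDH/POLR2A; gain/loss fitted vs DMSO.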

[6] = read-out: Cytochrome P450 (CYP2B6), CYP2B6 (gene 1555); assay: LTEA_HepaRG_CYP2B6: Life Technologies and Expression Analysis (LTEA) Assay for Cytochrome P450 (CYP2B6) using HepaRG (AID 2283481)
How it was run: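 HepaRG cells plated 48 h, switched to serum-free induction medium, then dosed 48 h (8 points, half-log from 100 uM, 0.5% DMSO). RNA isolated; CYP2B6 expression measured by qRT-PCR; gain or loss fitted relative to DMSO.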

[7] = read-out: Cytochrome P450 2C19 (Homo sapiens) (UniProt P33261); assay: LTEA_HepaRG_CYP2C19: Life Technologies and Expression Analysis (LTEA) Assay for CYP2C19 using HepaRG (AID 2283482)
How it was run: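 Transcript levels of CYP2C19 were quantified by qRT-PCR after HepaRG cells were treated for 48 hours with test chemicals up to 100 uM (eight half-log concentrations, 0.5% DMSO vehicle). Gain or loss of signal was fitted relative to DMSO.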

CYP2C8 (gene 1558) = assay: LTEA_HepaRG_CYP2C8: Life Technologies and Expression Analysis (LTEA) Assay for CYP2C8 using HepaRG (AID 2283483)
How it was run: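 CYP2C8 mRNA induction or loss, by qRT-PCR normalized to ACTB/GAPDH/POLR2A, is read in HepaRG cells after 48 h treatment. Concentrations run from 100 uM down in half-log dilutions, with 0.5% DMSO as vehicle and baseline.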

CYP2C9 (gene 1559) = assay: LTEA_HepaRG_CYP2C9: Life Technologies and Expression Analysis (LTEA) Assay for CYP2C9 using HepaRG (AID 2283484)
How it was run: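 Cells plated 48 h, switched to serum-free induction medium, then treated in duplicate for 48 h at eight concentrations (max 100 uM, 0.5% DMSO). RNA then analysed by qRT-PCR for CYP2C9; curves fitted in both directions relative to DMSO.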

CYP2E1 (gene 1571) = assay: LTEA_HepaRG_CYP2E1: Life Technologies and Expression Analysis (LTEA) Assay for CYP2E1 using HepaRG (AID 2283485)
How it was run: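 HepaRG cells, plated 48 h, then exposed 48 h in serum-free induction medium to eight half-log concentrations from 100 uM in 0.5% DMSO, duplicate. CYP2E1 mRNA by qRT-PCR, normalized to ACTB/GAPDH/POLR2A; bidirectional fit versus DMSO.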

CYP4A11 (gene 1579) = assay: LTEA_HepaRG_CYP4A11: Life Technologies and Expression Analysis (LTEA) Assay for CYP4A11 using HepaRG (AID 2283486)
How it was run: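 HepaRG, 48 h chem exposure, 8 conc (100 uM top, half-log), 0.5% DMSO vehicle; qRT-PCR readout, housekeeping-gene normalized; bidirectional curve fit vs DMSO baseline.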

[8] = read-out: Cytochrome P450 3A4 (Homo sapiens) (UniProt P08684); assay: LTEA_HepaRG_CYP3A4: Life Technologies and Expression Analysis (LTEA) Assay for CYP3A4 using HepaRG (AID 2283487)
How it was run: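 Differentiated HepaRG cells in serum-free induction medium exposed in duplicate for 48 h to 8 half-log concentrations up to 100 uM in 0.5% DMSO. CYP3A4 mRNA measured by qRT-PCR normalized to ACTB, GAPDH and POLR2A; bidirectional fit versus DMSO.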

[9] = read-out: DNA damage-inducible transcript 3 (DDIT3), DDIT3 (gene 1649); assay: LTEA_HepaRG_DDIT3: Life Technologies and Expression Analysis (LTEA) Assay for DNA damage-inducible transcript 3 (DDIT3) using HepaRG (AID 2283488)
How it was run: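 HepaRG cells, 48 h after plating, exposed 48 h in serum-free induction medium to 8 half-log concentrations up to 100 uM in 0.5% DMSO, in duplicate. DDIT3 mRNA measured by TaqMan qRT-PCR, normalized to ACTB, GAPDH and POLR2A. Fitted bidirectionally against DMSO.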

[10] = read-out: Pro-epidermal growth factor (Homo sapiens) (UniProt P01133); assay: LTEA_HepaRG_EGF: Life Technologies and Expression Analysis (LTEA) Assay for Epidermal growth factor (EGF) using HepaRG (AID 2283489)
How it was run: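 HepaRG, 48 h dosing, 100 uM top, half-log x8, 0.5% DMSO. Readout: TaqMan qRT-PCR (Fluidigm array), housekeeping-normalized. Gain or loss of signal fit vs DMSO.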

[11] = read-out: Ezrin (EZR), EZR (gene 7430); assay: LTEA_HepaRG_EZR: Life Technologies and Expression Analysis (LTEA) Assay for Ezrin (EZR) using HepaRG (AID 2283491)
How it was run: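 Differentiated human HepaRG cells, 48 h after plating, were exposed in serum-free induction medium for 48 hours to eight half-log concentrations up to 100 uM in 0.5% DMSO. EZR mRNA was measured by TaqMan qRT-PCR, normalized to ACTB, GAPDH and POLR2A, and fitted bidirectionally against DMSO.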

[12] = read-out: Cytochrome P450 3A7 (Homo sapiens) (UniProt P24462); assay: LTEA_HepaRG_CYP3A7: Life Technologies and Expression Analysis (LTEA) Assay for CYP3A7 using HepaRG (AID 2283492)
How it was run: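 Human HepaRG liver cells, 48 h post-plating, switched to serum-free induction medium and exposed in duplicate for 48 h. Dosing: 100 uM top, half-log dilutions, 8 points, 0.5% DMSO vehicle. Read-out: CYP3A7 mRNA, gain or loss fitted against DMSO baseline.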

[13] = read-out: Cytochrome P450 (CYP1A2), CYP1A2 (gene 1544); assay: LTEA_HepaRG_CYP1A2: Life Technologies and Expression Analysis (LTEA) Assay for Cytochrome P450 (CYP1A2) using HepaRG (AID 2283479)
How it was run: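 CYP1A2 transcript induction or loss, quantified by Fluidigm qRT-PCR against three housekeeping genes, was fitted bidirectionally against 0.5% DMSO controls. Human HepaRG cells received eight half-log concentrations from 100 uM over 48 h.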

[14] = read-out: Early growth response protein 1 (EGR1) transcription factor, EGR1 (gene 1958); assay: LTEA_HepaRG_EGR1: Life Technologies and Expression Analysis (LTEA) Assay for Early growth response protein 1 (EGR1) transcription factor using HepaRG (AID 2283490)
How it was run: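 Read-out is EGR1 mRNA level by qRT-PCR, normalized to three housekeeping genes and analysed for gain or loss of signal against 0.5% DMSO. Source cells: human HepaRG, treated 48 h at up to 100 uM in half-log dilutions.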

Measured: AC50

Chain of Caspase-3 (Homo sapiens) (P42574 whole entry, looked up): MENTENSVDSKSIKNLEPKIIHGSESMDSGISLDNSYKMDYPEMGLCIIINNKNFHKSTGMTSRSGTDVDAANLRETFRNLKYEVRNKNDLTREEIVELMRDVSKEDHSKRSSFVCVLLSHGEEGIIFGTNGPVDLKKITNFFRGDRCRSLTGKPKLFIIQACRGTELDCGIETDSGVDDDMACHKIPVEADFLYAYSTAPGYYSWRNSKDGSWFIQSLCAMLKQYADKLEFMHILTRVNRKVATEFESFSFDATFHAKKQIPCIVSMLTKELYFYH
Chain of Apoptosis regulator Bcl-2 (Homo sapiens) (P10415 whole entry, looked up): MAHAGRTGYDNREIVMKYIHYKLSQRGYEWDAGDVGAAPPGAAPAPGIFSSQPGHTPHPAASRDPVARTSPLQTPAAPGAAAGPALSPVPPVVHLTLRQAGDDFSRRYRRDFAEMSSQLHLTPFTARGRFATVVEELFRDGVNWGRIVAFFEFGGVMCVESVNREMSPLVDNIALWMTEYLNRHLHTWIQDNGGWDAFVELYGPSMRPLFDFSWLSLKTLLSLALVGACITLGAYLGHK
Chain of Cytochrome P450 3A7 (Homo sapiens) (P24462 whole entry, looked up): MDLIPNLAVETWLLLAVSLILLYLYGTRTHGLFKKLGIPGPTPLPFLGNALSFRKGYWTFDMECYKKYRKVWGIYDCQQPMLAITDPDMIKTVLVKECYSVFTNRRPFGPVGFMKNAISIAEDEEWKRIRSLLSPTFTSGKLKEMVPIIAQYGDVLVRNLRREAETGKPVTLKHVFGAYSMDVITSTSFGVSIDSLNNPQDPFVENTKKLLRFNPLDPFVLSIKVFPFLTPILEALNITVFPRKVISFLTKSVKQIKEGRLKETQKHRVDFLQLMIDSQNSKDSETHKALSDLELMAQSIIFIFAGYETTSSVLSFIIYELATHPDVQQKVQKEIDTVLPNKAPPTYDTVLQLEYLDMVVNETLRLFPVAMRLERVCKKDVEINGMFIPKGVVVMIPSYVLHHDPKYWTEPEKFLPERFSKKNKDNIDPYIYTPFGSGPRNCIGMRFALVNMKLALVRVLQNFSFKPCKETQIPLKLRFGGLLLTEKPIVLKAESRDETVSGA
Chain of Cytochrome P450 3A4 (Homo sapiens) (P08684 whole entry, looked up): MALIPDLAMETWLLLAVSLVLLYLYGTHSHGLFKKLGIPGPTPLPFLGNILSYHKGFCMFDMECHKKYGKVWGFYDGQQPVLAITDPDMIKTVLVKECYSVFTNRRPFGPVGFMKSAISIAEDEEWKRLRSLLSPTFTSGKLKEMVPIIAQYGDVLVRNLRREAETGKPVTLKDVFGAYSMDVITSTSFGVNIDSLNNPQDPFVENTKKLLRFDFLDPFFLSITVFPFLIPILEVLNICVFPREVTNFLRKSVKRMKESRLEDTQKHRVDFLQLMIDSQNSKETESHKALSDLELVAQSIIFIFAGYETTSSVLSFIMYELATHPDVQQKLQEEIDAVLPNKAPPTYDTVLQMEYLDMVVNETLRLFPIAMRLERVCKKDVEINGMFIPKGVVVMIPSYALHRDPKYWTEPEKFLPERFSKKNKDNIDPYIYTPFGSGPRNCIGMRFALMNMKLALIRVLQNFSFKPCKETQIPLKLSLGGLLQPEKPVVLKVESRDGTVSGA
Chain of Cytochrome P450 2C19 (Homo sapiens) (P33261 whole entry, looked up): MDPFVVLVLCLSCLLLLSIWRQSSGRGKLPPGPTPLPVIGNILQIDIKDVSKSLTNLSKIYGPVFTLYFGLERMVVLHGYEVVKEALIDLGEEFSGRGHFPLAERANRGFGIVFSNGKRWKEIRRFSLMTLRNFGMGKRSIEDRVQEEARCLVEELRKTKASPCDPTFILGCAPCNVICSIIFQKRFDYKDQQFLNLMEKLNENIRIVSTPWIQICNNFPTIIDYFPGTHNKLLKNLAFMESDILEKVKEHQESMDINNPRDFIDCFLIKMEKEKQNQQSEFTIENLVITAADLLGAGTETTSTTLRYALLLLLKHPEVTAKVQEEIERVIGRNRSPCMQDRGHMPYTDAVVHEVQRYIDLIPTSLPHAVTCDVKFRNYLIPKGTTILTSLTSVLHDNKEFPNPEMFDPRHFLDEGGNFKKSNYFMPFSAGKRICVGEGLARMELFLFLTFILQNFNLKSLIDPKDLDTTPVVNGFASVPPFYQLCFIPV

CCc1ccc(O)c(C(C)(C)C)c1
active: [3] 0.00367 µM
not listed: [13] | [14]
inactive: all other assays above

Cn1c(=O)c2[nH]cnc2n(C)c1=O
active: [3] 0.312 µM
not listed: [7] | CYP2C9 (gene 1559) | [14]
inactive: all other assays above

CCCC(CCC)C(=O)O
not listed: [7]
inactive: all other assays above

c1ccc2ncccc2c1
active: [6] 50 µM | CYP2C8 (gene 1558) 36.2 µM
not listed: [7] | CYP2C9 (gene 1559) | [14]
inactive: all other assays above

OC(CCl)CCl
not listed: [7] | [14]
inactive: all other assays above

OC(Cn1cncn1)(Cn1cncn1)c1ccc(F)cc1F
active: [6] 27.1 µM
not listed: [7] | [14]
inactive: all other assays above

OCc1ccccc1
not listed: [14]
inactive: all other assays above
